Assay outcomes (PubChem BioAssay)
This is a sample that favours compounds with a hit; in the whole collection about 1.4% have one here.
LEDGF integ inh = blocks HIV-1 LEDGF/p75-dependent DNA integration; TR-FRET IN-LEDGF/p75 DNA integration, Eu/Cy5; inhibition, % at 3.7 µM; 0.64% of 370,000 active; AID 743269;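 active = inhibition above the screen-wide mean plus 3 SD, cut at about 13% in these data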;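 also: signal is the Cy5 over europium emission ratio at 671 and 618 nm; 0% = plate median of compound wells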
UHRF1 MBD2 ctr = blocks human UHRF1 binding to methylated DNA | Q96T88 | 0.75% of 370,000 active | UHRF1 binding to methylated oligo, TR-FRET | inhibition, % at 4.4 µM; in the data active = inhibition above about 21%;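 also: UHRF1 SRA domain binding a hemimethylated CpG hairpin DNA probe; 0% = median of test compound wells and 100% = reference inhibitor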
MBD2 inh = blocks human MBD2 binding to methylated DNA; 0.31% of 370,000 active; Q9UBB5; TR-FRET, MBD2 binding to methylated oligonucleotide; inhibition, % at 4.4 µM; AID 686964; in the data active = inhibition above about 13%
CASP6 VEID inh = blocks human caspase-6 cleavage activity; purified caspase-6, Z-VEID-R110 cleavage fluorescence; AID 686996; P55212; 0.53% of 350,000 active; inhibition, % at 12.5 µM;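 active = mean inhibition across replicates at least about 35%, with every replicate also reaching that limit, limit read from the data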;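 also: 0% = median of neutral control wells and 100% = no fluorescence left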
Target sequence (P55212 24-179 limits assumed): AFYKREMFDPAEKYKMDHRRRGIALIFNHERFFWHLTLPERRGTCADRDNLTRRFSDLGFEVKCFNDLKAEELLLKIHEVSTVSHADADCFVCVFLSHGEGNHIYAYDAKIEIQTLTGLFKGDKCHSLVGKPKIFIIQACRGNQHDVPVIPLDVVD
Target sequence (P55212 194-293 limits assumed): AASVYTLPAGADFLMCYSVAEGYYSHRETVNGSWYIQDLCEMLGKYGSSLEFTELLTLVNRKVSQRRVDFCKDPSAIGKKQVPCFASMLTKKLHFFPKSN
Active calls of the source: *; · = no result shown.

SMILES	LEDGF integ inh	UHRF1 MBD2 ctr	MBD2 inh	CASP6 VEID inh
COc1ccc(NC(=O)C(F)(OC)C(F)(F)F)c(OC)c1 (configuration not stated)	3	-1	0	55*
CCOc1ccc(Br)cc1S(=O)(=O)Nc1cccc(S(=O)(=O)N(C)c2ccccc2)c1	1	23*	-4	-6
CC1NC(=O)NC1CCCCCC(=O)NCCc1ccccc1 (configuration not stated)	78*	2	-1	2
CC=Cc1ccc2n(c1=O)C[C@@H]1[C@@H](CO)[C@H](C(=O)NCc3ccc(F)cc3)[C@H]2N1CCC (mixture of isomers)	·	·	·	0
Cc1cc(C2(O)C(=O)Nc3ccccc32)ccc1F (configuration not stated)	0	5	3	36*
CC(=O)Nc1cc(-c2cccc(C(=O)N(C)C)c2)cn2c(-c3ccccc3)cnc12	-2	-3	-1	1
CCOC(=O)[C@@H]1[C@H]2COc3cc(OC)ccc3[C@H]2N2C(=O)N(c3cccc(F)c3)C(=O)[C@]12C	0	0	4	51*
C[C@H]1CN([C@@H](C)CO)C(=O)c2cc(NC(=O)NC3CCCCC3)ccc2O[C@H]1CN(C)C(=O)Nc1cccc2ccccc12	·	·	·	0
C/C=C/c1ccc2c(c1)O[C@H](CN(C)C(=O)c1ccccn1)[C@@H](C)CN([C@@H](C)CO)S2(=O)=O	·	·	·	0
Nc1nc(N)c2cc(CNc3ccc(Cl)c(Cl)c3)ccc2n1	-2	22*	12	26
CCOc1ccc(-n2cc(-c3ccccc3)c3c(SC(C)C(=O)OC)ncnc32)cc1 (configuration not stated)	6	22*	5	-2
C[C@@H]1CN([C@@H](C)CO)C(=O)c2cccc(NC(=O)C3CC3)c2O[C@H]1CN(C)S(=O)(=O)c1ccc(Cl)cc1	·	·	·	1
CO[C@H]1CN(C)C(=O)c2cc(NC(=O)NC(C)C)ccc2OC[C@@H](C)N(C(=O)CC2CC2)C[C@H]1C	·	·	·	1
COc1ccc(CCNCC(O)COc2ccc(Cl)cc2)cc1OC (configuration not stated)	-2	0	0	-5
O=C(O)c1c2c(nc3ccc(Cl)cc13)CCC2	4	3	-7	50*
C[C@@H]1CN([C@@H](C)CO)C(=O)c2cc(NS(C)(=O)=O)ccc2O[C@@H](C)CCCCO[C@@H]1CN(C)C(=O)C1CCCCC1	·	·	·	0
O=C(NCCN1C(=O)S/C(=C\c2ccc(Cl)cc2Cl)C1=O)C1=COCCO1	-2	-1	-2	39*
O=C(NC[C@H]1CC[C@H]2[C@H](CN2C(=O)CN2CCOCC2)O1)NC1CCCCC1	·	·	·	1
CCC(=O)Nc1ccc2c(c1)C(=O)N(C)C[C@H](OC)[C@H](C)CN(C(=O)c1ccncc1)[C@H](C)CO2	·	·	·	3
COCCCN1CCc2[nH]c(=S)[nH]c(=O)c2C1	3	-1	1	·
O=C(/C=C/c1cccc([N+](=O)[O-])c1)NCCc1ccc(F)cc1	0	38*	-1	·
CN(C)C(=O)C[C@@H]1C[C@@H]2c3cc(NC(=O)C4CCC4)ccc3O[C@@H]2[C@@H](CO)O1	·	·	·	3
O=C(O)C1Oc2cc3ccccc3cc2O1	0	1	4	55*
CCCCn1nnnc1-c1nc2ccccc2[nH]c1=O	1	0	-6	1
N#Cc1c(=O)c2nc(NCCCO)ncc2n2c(=O)c3ccccc3[nH]c12	-1	-6	-10	8
SMILES	LEDGF integ inh	UHRF1 MBD2 ctr	MBD2 inh	CASP6 VEID inh
C[C@@H]1CN([C@H](C)CO)C(=O)c2cc(NC(=O)Nc3cccc4ccccc34)ccc2O[C@@H]1CN(C)Cc1ccc(C(=O)Nc2ccccc2N)cc1	·	·	·	1
CCCNC(=O)N1CC2(CCN(Cc3cccnc3)CC2)c2c(n(C)c3cc(OC)ccc23)[C@H]1CO	·	·	·	2
COc1cc(/C=N/Nc2ccc(C(=O)O)cc2)ccc1O	-3	15	4	39*
CNC(=O)C[C@@H]1CC[C@@H]2[C@H](COc3ccc(NC(=O)C4CCCCC4)cc3C(=O)N2C)O1	·	·	·	0
O=C(Cn1nc(C(F)(F)F)cc1C1CC1)NCc1ccccc1F	5	21*	-3	-5
Cc1ccccc1-n1c(O)cc(=O)[nH]c1=S	-8	21*	8	1
C[C@@H]1CN([C@H](C)CO)C(=O)c2cccc(NC(=O)Nc3ccc(F)cc3)c2O[C@H]1CN(C)Cc1ccncc1	·	·	·	0
CCN(CC)c1ccc(C(=S)N2CCN(c3ccccc3)CC2)cc1	0	21*	7	·
CCOC(=O)C(=O)Nc1cc(C)on1	8	22*	7	2
Cc1ccc(S(=O)(=O)NC(=O)Nc2ccc(F)c(F)c2)cc1	-2	-3	0	10
CN(C)c1ccc(-c2[nH][nH]c(=O)c2NC(=O)c2ccccn2)cc1	11	16	15*	99*
CC1CCN(C(=S)c2cn(Cc3cccc(F)c3)c3ccccc23)CC1	2	29*	-3	-1
Cc1c(OCC(=O)N2C[C@H]3C[C@@H](C2)c2cccc(=O)n2C3)ccc2c3c(c(=O)oc12)CCCC3	4	0	-2	0
Cc1ccc(-c2nn(-c3ccccc3)cc2C=C2SC(=S)N(CCS(=O)(=O)O)C2=O)cc1	0	-2	-1	78*
Cc1ccc(S(=O)(=O)NC(C)C(c2cccs2)N2CCOCC2)cc1 (configuration not stated)	2	39*	-7	3
CC12CN(C(=O)c3ccco3)CC(c3ccccc3)(CN(C(=O)c3ccco3)C1)C2=O	1	2	3	·
O=C1CCCCC1Nc1ccc(Cl)cc1 (configuration not stated)	2	8	-2	5
CCNC(=O)C[C@H]1CC[C@@H]2[C@H](COc3ccc(NC(=O)C4CCOCC4)cc3C(=O)N2C)O1	·	·	·	-1
Cc1ccc(S(=O)(=O)N(C)C[C@H]2Oc3cc(C#CC4CCCC4)ccc3S(=O)(=O)N([C@H](C)CO)C[C@H]2C)cc1	0	22*	5	-1
COc1ccc(NC(=O)CN2CCN(c3ccccc3C)CC2)cc1	-1	79*	0	0
O=C(NCc1ccccc1Cl)c1ccc2nc[nH]c2c1	2	1	4	39*
O=C1c2nc3cc(-c4ccco4)[nH]n3c(=O)c2CN1Cc1ccccc1	-1	0	-4	71*
Cc1ccc(NC(=S)N2CCN(c3ccccc3F)CC2)c(C)c1	-1	24*	3	19
CN1C(=O)c2cc(NC(=O)Cc3ccccc3)ccc2OC[C@H]2O[C@@H](CC(=O)NCC3CC3)CC[C@H]21	·	·	·	2
Cc1ccccc1N(C)S(=O)(=O)c1nnc(NC(=O)c2ccco2)s1	6	1	0	69*
CCNC(=O)C[C@H]1CC[C@H](NC(=O)C2CCC2)[C@@H](CO)O1	·	·	·	2
COc1ccc2c(c1)c(=O)oc1cc(OCC(=O)NC3CCCCC3)ccc12	5	25*	10	·
Cc1ccc(S(=O)(=O)N[C@H]2CC[C@@H](CC(=O)O)O[C@@H]2CO)cc1	·	·	·	1
C[C@H]1CN([C@@H](C)CO)S(=O)(=O)c2ccc(C#Cc3cccnc3)cc2O[C@@H]1CN(C)C(=O)Nc1ccc2c(c1)OCO2	4	22*	7	5
